This experiment concerns iBMDM (immortalised mouse bone-marrow-derived macrophages), LPS-stimulated. Description: mitochondrial superoxide (MitoSOX fluorescence) fold increase over unstimulated control; higher = more LPS-induced mitochondrial ROS (less inhibition). As to conditions: inhibitor concentration: 500 nM, LPS: 100 ng/ml. An outline of the steps:
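Mitochondrial superoxide was expressed as fold induction over untreated macrophages. Immortalised mouse bone-marrow-derived macrophages were pretreated with kinase inhibitors (500 nM) for 30 min, loaded with 1 μM MitoSox for 10 min and stimulated with LPS (100 ng/ml). MitoSox fluorescence (excitation 510 nm, emission 580 nm) was read hourly over 4 h, and the three replicates were averaged.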

SMILES strings stand for the structures. Values joined by “and” are separate entries in the source; they are usually repeats but may differ in a detail not shown here. Equal values may be shown once. ± gives the standard deviation of the averaged measurements.

For the compound `CC(C)(C)Cn1c(N)nc2ccc(-c3[nH]c(C(C)(C)C)nc3-c3ccc(F)cc3)nc21`, the mitochondrial superoxide runs as follows: (time after LPS: 1 h) 1.111 ± 0.0047; (time after LPS: 2 h) 1.17 ± 0.032; (time after LPS: 4 h) 1.33 ± 0.066.

In turn, `CCn1c(N)c(C(=O)NC)c(=O)c2ccc(C#CC(C)(O)COC)nc21` (configuration not stated) had a mitochondrial superoxide (time after LPS: 1 h) of 1.11 ± 0.027, a mitochondrial superoxide (time after LPS: 2 h) of 1.22 ± 0.042 and a mitochondrial superoxide (time after LPS: 4 h) of 1.33 ± 0.051.

As for `CCn1c2ccccc2c2cc(Nc3ccnc(NCCCN4CCOCC4)n3)ccc21`, the mitochondrial superoxide (time after LPS: 1 h) was found to be 1.41 ± 0.063, the mitochondrial superoxide (time after LPS: 2 h) worked out at 1.54 ± 0.086 and the mitochondrial superoxide (time after LPS: 4 h) worked out at 1.67 ± 0.096.

With `Nc1ccc(-c2ccc3ncc4ccc(=O)n(-c5cccc(C(F)(F)F)c5)c4c3c2)cn1` [Torin 2], the mitochondrial superoxide came out at 1.18 ± 0.042 (time after LPS: 1 h), 1.17 ± 0.05 (time after LPS: 2 h) and 1.24 ± 0.1 (time after LPS: 4 h).

With `N#CC[C@H](C1CCCC1)n1cc(-c2ncnc3[nH]ccc23)cn1`, the mitochondrial superoxide was 1.19 and 1.09 (time after LPS: 1 h); 1.29 and 1.15 (time after LPS: 2 h); 1.35 and 1.29 (time after LPS: 4 h).

In the case of `Nc1ncnc2c1c(-c1cccc(OCc3ccccc3)c1)cn2C1CC(CN2CCCC2)C1` (configuration not stated), the mitochondrial superoxide stood at 1.44 ± 0.15 (time after LPS: 1 h), 1.55 ± 0.18 (time after LPS: 2 h) and 1.62 ± 0.21 (time after LPS: 4 h).

Consider `C[C@@H]1COC(Nc2ccc3ncnc(Nc4ccc(OCc5nccs5)c(Cl)c4)c3c2)=N1` [Varlitinib], for which the mitochondrial superoxide reads like this: (time after LPS: 1 h) 1.3 ± 0.019; (time after LPS: 2 h) 1.39 ± 0.09; (time after LPS: 4 h) 1.69 ± 0.08.

Turning to `O=C(c1ccc(Nc2nccc(-c3cc4ccccc4s3)n2)cc1)N1CCC(N2CCCC2)CC1` [IKK-16 (IKK Inhibitor VII)], the mitochondrial superoxide came out at 1.08 ± 0.084 (time after LPS: 1 h), 1.09 ± 0.087 (time after LPS: 2 h) and 1.16 ± 0.17 (time after LPS: 4 h).

`Cc1cc([C@@H](C)Nc2ccccc2C(=O)O)c2nc(N3CCOCC3)cc(=O)n2c1` came in with a mitochondrial superoxide (time after LPS: 1 h) of 1.14 ± 0.043, a mitochondrial superoxide (time after LPS: 2 h) of 1.22 ± 0.077 and a mitochondrial superoxide (time after LPS: 4 h) of 1.21 ± 0.027.

For `CN1CCN(CCOc2cc(OC3CCOCC3)c3c(Nc4c(Cl)ccc5c4OCO5)ncnc3c2)CC1` [Saracatinib (AZD0530)], the mitochondrial superoxide worked out at 1.516 ± 0.0097 (time after LPS: 1 h), 1.63 ± 0.047 (time after LPS: 2 h) and 1.85 ± 0.073 (time after LPS: 4 h).

Take `CNC(=O)c1cc(Oc2ccc(NC(=O)Nc3ccc(Cl)c(C(F)(F)F)c3)cc2)ccn1` [Sorafenib]: the mitochondrial superoxide by setting is: (time after LPS: 1 h) 1.48 ± 0.09; (time after LPS: 2 h) 1.45 ± 0.032; (time after LPS: 4 h) 1.66 ± 0.029.

In turn, `Nc1ccc(C(=O)Nc2cccc(-c3nc(N4CCOCC4)c4oc5ncccc5c4n3)c2)cn1` displayed a mitochondrial superoxide (time after LPS: 1 h) of 1.15 ± 0.037, a mitochondrial superoxide (time after LPS: 2 h) of 1.23 ± 0.053 and a mitochondrial superoxide (time after LPS: 4 h) of 1.24 ± 0.028.

For `O=C1NC(=O)/C(=C/c2ccc(-c3ccc(F)cc3O)o2)S1`, the mitochondrial superoxide (time after LPS: 1 h) was determined as 1.4 ± 0.16, the mitochondrial superoxide (time after LPS: 2 h) was determined as 1.54 ± 0.25 and the mitochondrial superoxide (time after LPS: 4 h) was 1.78 ± 0.2.

As to `Nc1cccc(-c2cc3c(Oc4cccc(O)c4)ncnc3[nH]2)c1`, the mitochondrial superoxide reads like this: (time after LPS: 1 h) 1.06 ± 0.059; (time after LPS: 2 h) 1.17 ± 0.022; (time after LPS: 4 h) 1.25 ± 0.03.

In the case of `C=CC(=O)Nc1cccc(Nc2nc(Nc3ccc(OCCOC)cc3)ncc2F)c1`, the mitochondrial superoxide by setting is: (time after LPS: 1 h) 1.17 ± 0.03; (time after LPS: 2 h) 1.24 ± 0.072; (time after LPS: 4 h) 1.29 ± 0.019.

As for `COc1ccc2c(c1)c(C1=C(c3c[nH]c4ccccc34)C(=O)NC1=O)cn2CCCN(C)C`, the mitochondrial superoxide is 1.23 ± 0.056 (time after LPS: 1 h), 1.27 ± 0.043 (time after LPS: 2 h) and 1.36 ± 0.042 (time after LPS: 4 h).

Consider `COc1cc(N2CCC(N(C)C)CC2)ccc1Nc1ncc(Cl)c(Nc2ccccc2P(C)(C)=O)n1`, for which the mitochondrial superoxide is 1.15 ± 0.031 (time after LPS: 1 h), 1.27 ± 0.11 (time after LPS: 2 h) and 1.33 ± 0.076 (time after LPS: 4 h).

In the case of `CCN(CCO)CCCOc1ccc2c(Nc3cc(CC(=O)Nc4cccc(F)c4)[nH]n3)ncnc2c1` [Barasertib (AZD1152-HQPA)], the mitochondrial superoxide (time after LPS: 1 h) came out at 1.33 ± 0.093, the mitochondrial superoxide (time after LPS: 2 h) is 1.39 ± 0.13 and the mitochondrial superoxide (time after LPS: 4 h) was found to be 1.44 ± 0.13.

As to `N#CC(=Cc1ccc(O)c(O)c1)C(=O)NCc1ccccc1` [AG-490 (Tyrphostin B42)], the mitochondrial superoxide is, setting by setting: (time after LPS: 1 h) 1.35 ± 0.052; (time after LPS: 2 h) 1.36 ± 0.041; (time after LPS: 4 h) 1.44 ± 0.097.

Source of the values: the supplement of paper PMC7393113.
